Source: PubChem BioAssay (Tox21)
Where “and” joins values, the source holds several entries; their conditions need not be identical. Equal values may be shown once. Values without a mark were called inactive. Where a call stands in place of a potency, no number is given. Calls of active or inactive are those of the source. Calls follow the shape of the dose curve; as a rule, active = well fitted activation curve with a large enough effect in the repeat runs; inconclusive = weak or mixed curves; inactive = flat fitted curve, though single readings scatter.

Experiment: A CellTox Green Cytotoxicity Assay to monitor cytotoxicity in HepG2 cells - 0 hour (AID 1224882); also: nearly all actives have a fitted effect of over 35% in size
Settings: CellTox Green fluorescence; series mostly up to 76.8 µM
Text: National Center for Advancing Translational Sciences [NCATS]
NIH Chemical Genomics Center [NCGC]
U.S. Environmental Protection Agency [EPA]
National Institutes of Environmental Health Sciences [NIEHS]
National Toxicology Program [NTP]
Cell-based models are critical for drug discovery. Determining the natural cytotoxic effects resulting from test compounds is an essential research activity. A CellTox Green Cytotoxicity Assay to monitor cytotoxicity in real time of continues cell culture during 40 hours of the compound treatment was used to screen Tox21 10K library compounds in HepG2 cells. CellTox Green Cytotoxicity Assay is a nonlytic, homogeneous, biofluorescent method to measure cytotoxicity in cell culture after experimental manipulation. The assay system uses a proprietary asymmetric cyanine dye that is excluded from viable cells but preferentially stains the dead cell's DNA. […] Viable cells produce no appreciable increases in fluorescence. Therefore, the fluorescence signal produced by the binding interaction with dead cell DNA is proportional to cytotoxicity.
The mixture of HepG2 cell suspension and reagents were dispensed at 600cells/6 ul/well in 1536-well tissue culture treated black solid bottom plates using a Multidrop dispenser. After the assay plates were incubated at a 37 C/5% CO2 incubator for 5 hours, 23 nL of compounds dissolved in DMSO, positive and negative controls was transferred to the assay plate by a pintool work station. The plates were incubated at 37 C for 40 hours. The fluorescence intensity were measured at 0h, 8h, 16h, 24h, 32h and 40h time points using ViewLux plate reader during compound treatment.
Potency is read from the fitted curve at half-maximal effect.

Compound	Potency	cytotoxicity
O=C(O)CCCCCCC(=O)O	inactive	
C/C=C/c1ccc(OC)c(OC)c1	inactive	
CC(=O)OC1CCCCC1	inactive	
C=CC(=C)CC/C=C(\C)CCC=C(C)C		-7.07% [at 15.8 µM]
CN(Cc1cc(Br)cc(Br)c1N)C1CCCCC1	inactive	
C=C/C=C/C=C/CCCCC		-3.64% [at 15.8 µM]
Nc1ccc2cc3ccc(N)cc3nc2c1	49 µM (active) and 23.9 µM (active)	
O=C1OC(=O)c2cccc3cccc1c23	inactive	
C/C=C/C(=O)C1=C(C)CCCC1(C)C	inactive	
O=C1c2c(O)ccc([N+](=O)[O-])c2C(=O)c2c([N+](=O)[O-])ccc(O)c21	inactive	
CCCCCCCCCCCCN(CCO)CCO	inactive	
CNC(=S)NN	inactive	
Clc1ccc(C(Cn2ccnc2)OCc2ccsc2Cl)c(Cl)c1 (stereo not given)	inactive	
CCOCN(C(=O)CS(=O)(=O)O)c1c(C)cccc1CC	inactive	
CCN=c1cc2oc3cc(NCC)c(C)cc3c(-c3ccccc3C(=O)OCC)c-2cc1C	6.89 µM (active) and 6.17 µM (active)	
C/C=C/CO	inactive	
CC(=O)Nc1ccc(O)cc1	inactive	
CCCCCCCCCCCCCCNCCO	inactive	
Cn1cnc2ncnc(N)c21	inactive	
C=C(C)C(=O)OCCC[Si](Cl)(Cl)Cl	inactive	

Compound	Potency	cytotoxicity
CC(=O)c1ccccc1N	inactive	
Oc1ccc(-c2ccc(O)cc2)cc1	inactive	
Clc1cccnc1	inactive	
COc1cccc(O)c1	inactive	
C[C@H]1O[C@@H](O[C@H]2[C@@H](O)C[C@H](O[C@H]3[C@@H](O)C[C@H](O[C@H]4CC[C@@]5(C)[C@H](CC[C@@H]6[C@@H]5C[C@@H](O)[C@]5(C)[C@@H](C7=CC(=O)OC7)CC[C@]65O)C4)O[C@@H]3C)O[C@@H]2C)C[C@H](O)[C@@H]1O	inactive	
CC(CN(C)C)CN1c2ccccc2CCc2ccccc21 (stereo not given)	inactive	
Oc1ccc(-c2ccccc2)c(Cl)c1	inactive	
CC[N+](CC)(CC)Cc1ccccc1	inactive	
CC(C)=C1CC[C@@H](C)CC1=O	inactive	
Clc1nc2ccccc2s1	inactive	
C1CC(COCC2CO2)CCC1COCC1CO1 (stereo not given)	inactive	
c1ccc(Nc2cccc3ccccc23)cc1	inactive	
ClC/C=C\CCl	inactive	
C[C@@H]1CC[C@H]2C(C)(C)[C@H]3C[C@@]12CC[C@@]3(C)O	inactive	
C/C=C/C(=O)Oc1c(CCCCCC(C)C)cc([N+](=O)[O-])cc1[N+](=O)[O-]	inactive	
CC(O)C#CC(C)O (stereo not given)	inactive	
Cc1cnccn1	inactive	
OCCC(O)CO (stereo not given)	inactive	
COc1cccc(CCc2ccccc2OCC(CN(C)C)OC(=O)CCC(=O)O)c1 (stereo not given)	inactive	
COc1ccccc1C=O	inactive	
